Compounds without any hit were thinned out: in the full panel of roughly 83,000, 20% have a hit.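 Assay: single dose, 48 h. Readout: percent growth (0 = no net growth; negative = cell death). Active: <10.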 Unmarked numbers belong to inactive results. Active and inactive are the calls of the source.
System: SNB-19 CNS
Assay: NCI-60 one-dose screen, 48 h (100 = growth as untreated, 0 = no growth, -100 = all killed)
Details: 10 µM unless noted
Experimental: Growth inhibition of the SNB-19 human tumor cell line is measured as a screen for anti-cancer activity. Cells are grown in 96 well plates and exposed to the test compound for 48 hours. Compounds are tested at a single concentration, which is 10^-5 M for most compounds. The reported endpoint is percent growth (GI% or GIPRCNT), where numbers from 0 - 100% represent growth inhibition, and numbers from -100% - 0 represent cell death. For example, a value of 40 represents 60% growth inhibition. A value of 0 means no net growth occurred over the course of the experiment. A value of -40 indicates 40% of cells at the beginning of the experiment died by the end of the experiment. A value of -100 means all cells are dead at the end of the experiment.
NCI-60 Human Tumor Cell Lines Screen was performed using the standard one-dose NCI protocol, which is described in more detail at https://dtp.cancer.gov/discovery_development/nci-60/default.htm.
Compounds with GIPRCNT values below 10 were considered active. Activity score was based on GIPRCNT using the following formula: […]
Score is 0 for GIPRCNT values of 100 or above, 50 for GIPRCNT values of 0, and 100 for GIPRCNT values of -100.

Row | Structure (SMILES) | growth
1 | O=C(NCc1ccc(Cn2c(=O)sn(-c3ccccc3)c2=O)cc1)OCc1ccc2cccc(O)c2n1 | 44.7%
2 | O=c1oc2ccccc2cc1-c1nn(-c2ccccc2)cc1-c1nn[nH]n1 | 98%
3 | Cn1c(C#N)ccc1-c1ccc(F)c(NC(=O)c2ccc(F)cc2)c1 | 84.1%
4 | C=CCn1cc(-c2nc3ccccc3s2)c2cc(-c3ccc4c5c(cccc35)C(=O)N(CCO)C4=O)ccc21 | 93.1%
5 | CCn1cc(C(=O)N/N=C/c2cccc(F)c2)c(=O)c2cc(F)c(N3CCNC(C)C3)c(F)c21 (stereo not given) | -59.4% (active)
6 | C=C1C(=O)O[C@@H]2C3C(=C(C)CC[C@@H]12)CC1O[C@]13C (stereo not given in full) | 92.8% [6.75 µM]
7 | Cc1ccc(S(=O)(=O)N2CCCN(c3nc(-c4ccccc4)nc4nc(-c5ccccc5)oc34)CC2)cc1 | 102%
8 | COc1cc(N2C(=O)[C@H](Cl)C2c2ccc(SC)cc2)cc(OC)c1OC (stereo not given in full) | 30.5%
9 | c1ccc(-c2ccc3c(c2)C2(CCNCC2)CN3)cc1 | 101%
10 | O=c1cc(CNc2cc(F)cc(F)c2)c2ccc(I)cc2[nH]1 | 49.8%
11 | c1ccc(Nc2nc3c(s2)CCc2c[nH]cc2-3)nc1 | 100%
12 | COc1cc(Cc2cc(-c3ccccc3)nn(Cc3ccccc3)c2=O)cc(OC)c1OC | 51.7%
13 | Cc1cc(C(=O)CCCC(=O)c2cc(C)c(O)c(C)c2)cc(C)c1O | 88.1%
14 | COc1ccc(/C=C2\CN(C(=O)C(Cl)Cl)C/C(=C\c3ccc(OC)c(OC)c3)C2=O)cc1OC | 6.34% (active)
15 | CCOC(=O)c1[nH]cc2c1CCc1sc(Nc3ccccn3)nc1-2 | 85.2%
16 | CC1(C)CC[C@]23CC[C@]4(C)[C@H](CC[C@@H]5[C@@]6(C)CCNCC(C)(C)[C@@H]6CC[C@]54C)[C@H]2[C@H]1OC3 | 103%
17 | CCOC(=O)C1=C(CC(O)c2ccc(OC)cc2OC)NC(=O)NC1c1ccccc1 (stereo not given) | 99.8%
18 | O=c1cc(C(F)(F)F)c2cc(-c3cc4ccccc4c(=O)o3)c(O)cc2o1 | 67.7%
19 | CS(=O)/C(C#N)=C\C=C\c1cccc(Cl)c1 (stereo not given) | 27.2%
20 | O=C(C[C@]1(O)C(=O)Nc2ccc(Br)cc21)c1ccco1 | 95.6%

Row | Structure (SMILES) | growth
21 | Nc1ccc(-c2ccncc2)cc1NC(=O)N1CCCC1 | 106%
22 | N#Cc1c(-c2ccccc2)nc2c(c(-c3ccccc3)nn2-c2ccccc2)c1-c1ccc(N2CCCCC2)cc1 | 99.3%
23 | COC12C=C/C(=C(/C(=O)OCc3csc(SC)n3)C(=O)CCCCCCCCC3(OC)C=C/C(=C(/C(=O)OCc4cnc(SC)s4)C(=O)CCCCCCCC1)O3)O2 (stereo not given) | 47.3%
24 | COc1cc(/C=C/C(=O)c2cccc(-n3cc(-c4ccc(Cl)cc4)[nH]c3=O)c2)ccc1O | 94.9%
25 | CN(C)CCCC1(c2ccc(F)cc2)OCc2cc(-c3csc4ccccc34)ccc21 (stereo not given) | -35.6% (active)
26 | C=C(C)[C@@H]1CC[C@]2(COC3CCCCO3)CC[C@]3(C)[C@H](CC[C@@H]4[C@@]5(C)C=C(C=O)C(=O)C(C)(C)[C@@H]5CC[C@]43C)[C@@H]12 (stereo not given in full) | -71.4% (active)
27 | CC(=O)c1sc(-c2ccc(F)cc2)cc1O | 103%
28 | COc1cc2ncnc(Nc3ccc(F)c(Cl)c3)c2cc1OCC(=O)N1CCOCC1 | 86%
29 | O=S(=O)(N=C1C(Cl)=C(Cl)C(=NS(=O)(=O)c2ccccc2)C(Cl)=C1Cl)c1ccccc1 | 95.9%
30 | COc1ccc2cc(-c3nc4ccc(C)cn4c3NCc3ccco3)c(=O)[nH]c2c1 | 34.6%
31 | O=c1cc(CP(=O)(O)O)c2cc(O)c(-c3ccccc3)cc2o1 | 96.8%
32 | CCNC(=O)N1CCc2c(Br)c3c(c(OC)c2C1Cc1ccc(OC)cc1)OCO3 (stereo not given) | 49.7%
33 | O=C(OCc1ccc2c(Cl)cc(Cl)c(O)c2n1)N1CCN(C(=O)c2cc3ccccc3[nH]2)CC1 | 24.5%
34 | O=C1c2cccnc2C(=O)c2c1c(C(=O)OCCc1ccccn1)c1ccccn21 | -38.7% (active)
35 | CCOC(=O)NCCCC(=O)NCCc1ccccc1 | 108%
36 | CCOC(=O)/C(=C(/C)NCC(C)C)c1cc(O)c(O)c2c(C)cc(=O)[nH]c12 | 50.9%
37 | CN1c2ccccc2S(=O)(=O)n2c(SCC(=O)Nc3nc4ccc(F)cc4s3)nnc21 | 107%
38 | CCN1C(=O)N(CC)C2C1NN=c1s/c(=C\c3ccc(OC)cc3)c(=O)n12 (stereo not given) | 26.9%
39 | Cc1c2ncccc2nc2[nH]c3ccc(OCCN(C)C)cc3c12 | 15.3%
40 | O=C1C=CC2(O)OC/C(=C\c3ccccc3)C(O)=C2C1=O (stereo not given) | 27.6%

Reference: PubChem BioAssay (NCI)
